Laboratory results reported in PubChem BioAssay (Tox21).
Active and inactive are the calls of the source. Entries that show only a call come without a potency. Calls come from the whole dose curve; as a rule, active = well fitted activation curve with a large enough effect in the repeat runs; inconclusive = weak or mixed curves; inactive = flat fitted curve, though single readings scatter.

Assay: A CellTox Green Cytotoxicity Assay to monitor cytotoxicity in HepG2 cells - 0 hour (AID 1224882); note: nearly all actives have a fitted effect of over 35% in size
Conditions: CellTox Green fluorescence; series mostly up to 76.8 µM
From the text: National Center for Advancing Translational Sciences [NCATS]
NIH Chemical Genomics Center [NCGC]
U.S. Environmental Protection Agency [EPA]
National Institutes of Environmental Health Sciences [NIEHS]
National Toxicology Program [NTP]
Cell-based models are critical for drug discovery. Determining the natural cytotoxic effects resulting from test compounds is an essential research activity. A CellTox Green Cytotoxicity Assay to monitor cytotoxicity in real time of continues cell culture during 40 hours of the compound treatment was used to screen Tox21 10K library compounds in HepG2 cells. CellTox Green Cytotoxicity Assay is a nonlytic, homogeneous, biofluorescent method to measure cytotoxicity in cell culture after experimental manipulation. The assay system uses a proprietary asymmetric cyanine dye that is excluded from viable cells but preferentially stains the dead cell's DNA. […] Viable cells produce no appreciable increases in fluorescence. Therefore, the fluorescence signal produced by the binding interaction with dead cell DNA is proportional to cytotoxicity.
The mixture of HepG2 cell suspension and reagents were dispensed at 600cells/6 ul/well in 1536-well tissue culture treated black solid bottom plates using a Multidrop dispenser. After the assay plates were incubated at a 37 C/5% CO2 incubator for 5 hours, 23 nL of compounds dissolved in DMSO, positive and negative controls was transferred to the assay plate by a pintool work station. The plates were incubated at 37 C for 40 hours. The fluorescence intensity were measured at 0h, 8h, 16h, 24h, 32h and 40h time points using ViewLux plate reader during compound treatment.
Potency is the fitted concentration of half-maximal effect.

Structure (SMILES)	Potency
O=S1OCC2C(CO1)C1(Cl)C(Cl)=C(Cl)C2(Cl)C1(Cl)Cl (stereo not given)	inactive
ClC1=C(Cl)[C@]2(Cl)[C@@H]3[C@H]4C[C@H]([C@@H]5O[C@H]45)[C@@H]3[C@@]1(Cl)C2(Cl)Cl	inactive
CCCCN(CCCC)C(=S)S	inactive
c1ccc2c(c1)cc1ccc3cccc4ccc2c1c34	inactive
CN	inactive
CN1[C@@H]2CC[C@H]1CC(O)C2 (stereo not given in full)	inactive
COP(=O)(OC)O/C(=C\Cl)c1cc(Cl)c(Cl)cc1Cl	inactive
CCCC[N+]1(C)CCCC1 (tested in a mixture with another compound)	inactive
O=C(O)[C@H](O)[C@@H](O)C(=O)O	inactive
CC(=O)[O-].CC(=O)[O-].[Co+2]	inactive
CCN(CC)CCN1C(=O)CN=C(c2ccccc2F)c2cc(Cl)ccc21	inactive
CCc1cccc(C)c1N(C(=O)CCl)[C@@H](C)COC	inactive
CC(C)N(C(=O)CCl)c1ccccc1	inactive
O=C(CCCCl)c1ccc(F)cc1	inactive
O=[N+]([O-])c1ccccc1-c1ccccc1	inactive
CCC[CH2][Sn]([CH2]CCC)([CH2]CCC)[CH2]CCC	38.9 µM (active)
[O-][Cl+3]([O-])([O-])O	inactive
O=S1(=O)OCC2C(CO1)C1(Cl)C(Cl)=C(Cl)C2(Cl)C1(Cl)Cl (stereo not given)	inactive
O=NN(CCO)CCO	inactive
Cc1ccccc1OP(=O)(Oc1ccccc1C)Oc1ccccc1C	inactive

Structure (SMILES)	Potency
CN1C2CCC(C)(C)C1CC(OC(=O)C(O)(c1cccs1)c1cccs1)C2 (stereo not given)	inactive
CCC1(CC)C(=O)N=C(O)NC1=O	inactive
C[C@H]1[C@H](c2ccc(Cl)cc2)SC(=O)N1C(=O)NC1CCCCC1	inactive
O=C1C2(Cl)C3(Cl)C4(Cl)C(Cl)(Cl)C5(Cl)C3(Cl)C1(Cl)C5(Cl)C24Cl (stereo not given)	inactive
CC[C@H](C)[C@H]1O[C@]2(C=C[C@@H]1C)C[C@@H]1C[C@@H](C/C=C(\C)[C@@H](O[C@H]3C[C@H](OC)[C@@H](O[C@H]4C[C@H](OC)[C@@H](NC)[C@H](C)O4)[C@H](C)O3)[C@@H](C)/C=C/C=C3\CO[C@@H]4[C@H](O)C(C)=C[C@@H](C(=O)O1)[C@]34O)O2	inactive
CNC(=O)Oc1cc(C)cc(C(C)C)c1	inactive
CCC(C)Br (stereo not given)	inactive
CSC(C)(C)/C=N/O	inactive
O=C(Nc1ccc(F)cc1F)c1cccnc1Oc1cccc(C(F)(F)F)c1	inactive
O=C(NC(=O)c1c(F)cccc1F)Nc1ccc(Oc2ccc(C(F)(F)F)cc2Cl)cc1F	inactive
C=CC(=C)C	inactive
COP(=O)(OC)Oc1ccc([N+](=O)[O-])cc1	inactive
O=C(N[C@@H]1N=C(c2ccccc2F)c2cccc3c2N(CC3)C1=O)c1cc2ccccc2[nH]1	26.8 µM (active)
COC(=O)N(OC)c1ccccc1COc1ccn(-c2ccc(Cl)cc2)n1	inactive
Clc1ccc(C2(Cn3cncn3)OCCO2)c(Cl)c1	inactive
Cc1c([N+](=O)[O-])cc2c(c1[N+](=O)[O-])C(C)(C)CC2(C)C	inactive
CNC(C)(C)Cc1ccccc1	inactive
Nc1cc(Cl)ccc1Cl	inactive
CCCCc1ccccc1	inactive
CC(C)=CCN1CC[C@@]2(C)c3cc(O)ccc3C[C@@H]1[C@@H]2C	inactive
